Lassa entry inh = Lassa virus entry inhibition; Lassa virus pseudotype entry inhibition, cell reporter; Potency, µM (highest dose often 37.9 µM), without a hit: top-dose activity change, negative = inhibition, hits mostly inhibitors; actives 1.2% (n = 300,000); calls by dose curve; tested in HEK293 cells; further: potency means the concentration at half of the fitted maximal effect; nearly all actives have a fitted effect of over 50% in size
FMDV inh = blocks foot and mouth disease virus; FMDV antiviral cell-based qHTS; Potency, µM (series often up to 57.9 µM), inactives show at the top dose activity change, negative = inhibition, hits mostly inhibitors; actives 1.2% (n = 410,000); calls by dose curve; tested in HEK293T cells; further: read-out not given here; potency means the concentration at half of the fitted maximal effect; nearly all actives have a fitted effect of over 45% in size
HCV inh = inhibitors of hepatitis C virus infection. actives 3.4% (n = 340,000). Potency, µM (highest dose often 41.8 µM), for inactives: at the highest dose activity change, negative = inhibition, usual class: inhibitors. Huh7.5.1 HCVcc-Cre infection, luciferase reporter, 44 h; further: potency means the concentration at half of the fitted maximal effect
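Cells seeded at 1,000/well and cultured 4 h, then compounds added followed by HCVcc-Cre virus (~0.5 moi). After 44 h further culture, luciferase substrate was added, plates held 15 min at room temperature, and luminescence read for 15 sec.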
MARV entry inh = Marburg virus entry inhibition; Marburg virus pseudotyped entry inhibition, cell reporter; Potency, µM (doses to about 37.8 µM), inactives show at the top dose activity change, negative = inhibition, hits mostly inhibitors; actives 1.8% (n = 300,000); AID 540276; calls by dose curve; tested in HEK293 cells; further: potency means the concentration at half of the fitted maximal effect
FBPA Giardia inh = inhibitors of Giardia lamblia fructose-1,6-bisphosphate aldolase. purified Giardia FBPA. A8B2U2. actives 0.71% (n = 290,000). Potency, µM (titrated, usually from 59.6 µM), for the others: top-dose activity, negative = inhibition, hits mostly inhibitors. AID 2451; further: potency means the concentration at half of the fitted maximal effect; nearly all actives have a fitted effect of over 55% in size
Target sequence (A8B2U2 whole entry, looked up): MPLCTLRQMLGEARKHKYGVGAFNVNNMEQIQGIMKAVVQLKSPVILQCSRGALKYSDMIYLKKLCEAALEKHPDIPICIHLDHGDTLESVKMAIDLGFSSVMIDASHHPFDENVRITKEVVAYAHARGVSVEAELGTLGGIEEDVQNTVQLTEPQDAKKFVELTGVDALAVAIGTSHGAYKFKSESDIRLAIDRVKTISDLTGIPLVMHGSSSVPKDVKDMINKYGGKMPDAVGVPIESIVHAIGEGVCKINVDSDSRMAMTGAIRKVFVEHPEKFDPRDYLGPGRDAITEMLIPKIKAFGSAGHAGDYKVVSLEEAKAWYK
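40 nM FBPA preincubated 10 min at RT with compound (up to 57.5 uM final), then substrate plus GAPDH/TPI/NAD/arsenate coupling and diaphorase/resazurin added. Fluorescence read after 20 min at RT, 525/598 nm.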
HCMV inh = blocks human cytomegalovirus replication; HFF cells, HCMV-luciferase reporter, 72 h; hits give low values; activity change, negative = inhibition, % at 57.5 µM; actives 4.5% (n = 410,000); AID 1259415; in the data active means activity change below about -60%; inconclusive means no clear call, values can overlap the other calls; inactive means above about -39%
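Screen run at 2 compound doses on HFFs infected with reporter HCMV, MOI 1 PFU/cell. Luciferase activity from cell lysates at 72 h post infection gave inhibition relative to buffer-only and Salinomycin wells.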
Starred values were filed as active, the others as inactive; ? = inconclusive; / = no result given; + = active, no number; ! = a repeat was not active; [ ] = dose if it differs, or a comment. Only some compounds are listed: those with a hit (about 8.3% of all), similar ones and a draw of the others. Unless noted, the call rests on the fitted dose curve; in most records, active means well fitted curve in the direction sought with a large enough effect; inconclusive means small, poorly fitted or top-dose-only effect, or another doubt; inactive means no such curve, though single readings can be large; an effect the other way counts as inactive or inconclusive. On the % scale 0 is the no-effect control and ±100 the full control effect.

SMILES | Lassa entry inh | FMDV inh | HCV inh | MARV entry inh | FBPA Giardia inh | HCMV inh
CC(=O)N1CCc2cc(S(=O)(=O)Nc3ccc(C)cc3)ccc21 | -1% | 25% | -11% | ? | 18% | -64*
O=C(CN1C(=O)/C(=C/c2ccccc2)Sc2ccccc21)NCCCN1CCOCC1 | / | -11% | -17% | / | 3% | -62*
Clc1ccc(Cn2c(CN3CCCC3)nc3ccccc32)cc1 | ? | / | -7%[8.37 µM] | 3.2µM*! | -1% | /
Cc1cc(C)nc(N(C#N)CN2C(=O)c3ccccc3S2(=O)=O)n1 | -2% | 40µM* | 5% | -24% | 6% | 41
O=S(=O)(c1ccccc1)c1c2c(cc3ccc(Cl)cc13)CCC2 | / | / | / | / | / | -4
COc1cc(NC(=O)COC(=O)/C=C/c2ccccc2Cl)cc(OC)c1 | ? | -23% | -27% | 15% | 6% | -103*
COc1ccc(-c2cc(C(C)=O)c(C)n2CCC(=O)Nc2ccc(C(F)(F)F)cc2)cc1 | ? | ? | / | / | / | 0
Cc1nn(-c2ccccn2)c(C)c1Oc1ccccc1O | ? | 10% | -29% | 10% | 4% | 48
CCOC(=O)C(=O)C1(C(=O)OCC)Oc2cc(OC)cc(OC)c2C(=O)C1c1ccccc1 (centres undefined) | / | 40% | / | / | ? | /
Nc1nc(N2CCN(C(=O)c3ccco3)CC2)nc2ccccc12 | 26% | 21% | -3% | 16% | -16% | 78
COc1ccc(NC(=O)C2CCCNC2)cc1OCC(C)C (centres undefined) | ? | 0% | ? | -27% | 0% | 10
OC[C@H]1NC[C@@H](O)[C@@H](O)[C@@H]1O | / | / | / | / | -12% | /
CCOC(=O)c1ccc(N=c2sc(C(=O)OC)cc(=O)n2-c2ccc(C(=O)OCC)cc2)cc1 | -14% | 20µM* | 10µM* | -12% | 1% | 195
COc1cccc(C2(CC(=O)N3CCC(c4nc5ccc(F)cc5[nH]4)CC3)CC(=O)N(C)C2=O)c1 (centres undefined) | / | 9% | / | / | / | /
CCC(C)Nc1nc(-c2ccccn2)nc2ccccc12 (centres undefined) | / | ? | ? | / | 24% | -99*
CCc1ccccc1Nc1cc(C(=O)NC2CCC(C)CC2)c2ccccc2n1 (centres undefined) | ? | 54% | / | 1%[46.1 µM] | / | -82*
O=C(COC(=O)C1=Cc2ccccc2OC1)NCc1ccccc1 | -19% | -8% | 7% | 26% | / | -12
Nc1nonc1-n1nnc(C(=O)N/N=C/c2cccc(Cl)c2)c1-c1ccc2c(c1)OCO2 | 7%[46.1 µM] | -15% | -4% | 1%[46.1 µM] | / | +
O=C1C=C(Nc2ccccc2)C(=O)c2ccccc21 | / | 9% | -16% | / | ? | -30
O=c1ccsc2ccccc12 | 9% | 14% | 22% | 17% | / | 59
COc1ccc(-n2nc(C#N)c(Cl)cc2=O)cc1 | ? | 22µM* | ? | 3.2µM* | -2% | -101*
CCC1(CC)C(=O)NC(=O)NC1=NCCc1ccc(O)cc1 | 4% | 8% | -9% | 11% | -1% | -68*
CNc1nc2c(c(=O)n(C)c(=O)n2C)n1CCCc1ccccc1 | ? | 0% | 11µM* | ? | 8% | ?
CCC1=NN(C(=O)c2ccccc2O)C(O)(c2ccccc2)C1 (centres undefined) | / | -8% | ? | / | 17% | -76*
Cc1cccc(N2CCN(C(=O)c3c(-c4ccccc4)noc3C)CC2)c1C | ? | ? | ? | 2.5µM* | / | -12
SMILES | Lassa entry inh | FMDV inh | HCV inh | MARV entry inh | FBPA Giardia inh | HCMV inh
COc1cccc(/C=N/NC(=O)N/N=C/c2cccc(OC)c2O)c1O | ? | 7% | 10% | 4.5µM* | 1% | -13
COc1cccc(C2CC(=O)Nc3cc4c(cc32)OCO4)c1OC(C)C (centres undefined) | -29%[46.1 µM] | ? | / | ? | / | ?
COC1CCCCC1C1CCN(C(=O)c2cccs2)CC1 (centres undefined) | / | / | / | -7% | / | /
Cc1ccc(NC(=S)N(CCCN2CCCC2)Cc2cccn2Cc2ccc(Cl)cc2)cc1C | ? | ? | ? | ? | -12% | -25
Fc1ccc(COc2ccccc2CNCc2ccncc2)cc1 | -13% | -18% | ? | -39% | -15% | ?
Cn1c(SCc2cccc(C#N)c2)nc2ccccc2c1=O | ? | ? | 32µM* | -7%[46.1 µM] | -3% | -64*
CCC1C(=O)NCCN1Cc1ccc2c(c1)CN(Cc1ccc(OC)cc1OC)CCO2 (centres undefined) | / | -9% | / | / | / | /
O=C(NCC1(N2CCOCC2)CCCC1)c1cnn(-c2ncc3c(n2)-c2ccccc2CC3)c1C1CC1 | / | 0% | / | / | / | /
COCCOC(=O)c1c(-c2ccccc2)c(-c2ccccc2)nn(C)c1=O | -15%[46.1 µM] | 0% | / | -1%[46.1 µM] | / | 36
Cc1cc(C)n(CCc2nc3c4ccccc4nc(N4CCN(c5ccc(F)cc5)CC4)n3n2)n1 | / | -7% | / | 0%[46.1 µM] | / | -15
CCN1CCN(c2ccc(S(=O)(=O)N3CCOCC3)cc2NC(=O)/C=C/c2ccc([N+](=O)[O-])cc2)CC1 | -4%[46.1 µM] | -7% | 25µM* | ? | / | 7
COc1ccc(C)cc1NS(=O)(=O)c1c(C(=O)N2CCCCCC2)c(C)n(C)c1C | 6%[46.1 µM] | 61% | / | / | / | 3
Cc1cc([N+](=O)[O-])ccc1NCc1ccccc1 | ? | / | -16% | -25% | 0% | /
CC(C)c1ccc(NC(=O)C2CCCN(S(=O)(=O)c3ccc4c(c3)C(C)(C)C(=O)N4C)C2)cc1 (centres undefined) | / | ? | 13µM* | / | -15% | ?
N#Cc1cc2c(=O)n3ccccc3nc2n(-c2ccc(Cl)cc2)c1=O | / | 5% | 10% | / | 0% | -60*
COc1ccc(-c2cn(-c3ccc(Br)cc3)c3[n+]2CCS3)cc1 | -5% | ? | -25% | -25% | 6% | -90*
CCOC(=O)c1c(NC(=O)CSc2nnnn2C)sc(C)c1-c1ccc(C)cc1 | ? | ? | ? | 23µM* | -7% | ?
C=CCOC(=O)C(C(C)=O)C(NC(=O)OC)c1ccc2ccccc2c1 (centres undefined) | / | / | / | / | 2%[12.9 µM] | /
COc1ccc(N2Cc3cccc(C(=O)Nc4cccc(F)c4)c3C2=O)cc1 | ? | 5% | / | 5%[46.1 µM] | / | -3
CCOc1cc(CNc2ccccc2)cc(Br)c1OCC(=O)NC(C)(C)C | ? | / | 13µM* | ? | 1% | -97*
COc1cccc(C2C=C(c3ccc(C)cc3)Nc3c(C(=O)Nc4ccc(F)cc4)cnn32)c1OC (centres undefined) | ? | -21% | / | / | / | -21
Cc1cccnc1-c1cccc2c1OC(CNC(=O)/C=C/c1cccs1)C2 (centres undefined) | / | -16% | / | / | / | /

Source: PubChem (National Center for Advancing Translational Sciences (NCATS))
